Here are results for 65 compounds from PubChem BioAssay AID1851 (National Center for Advancing Translational Sciences (NCATS), 2009).

Values joined by “and” are separate entries in the source; they are usually repeats but may differ in a detail not shown here. Equal entries are not always repeated. The whole screen tested about 16,000 compounds, of which about 4,000 (25%) were called active. Inconclusive results (about 26%) are left out. These entries were drawn from the full list. A number with no mark means an inactive call. Calls follow the shape of the dose curve; as a rule, active = well fitted curve in the direction sought with a large enough effect; inconclusive = small, poorly fitted or top-dose-only effect, or effect the other way; inactive = no such curve, though single readings can be large or run the other way.
% is scaled to controls: 0 for no effect and ±100 for the full control effect.

Chain of Cytochrome P450 2C9 (Homo sapiens) (P11712 whole entry, looked up): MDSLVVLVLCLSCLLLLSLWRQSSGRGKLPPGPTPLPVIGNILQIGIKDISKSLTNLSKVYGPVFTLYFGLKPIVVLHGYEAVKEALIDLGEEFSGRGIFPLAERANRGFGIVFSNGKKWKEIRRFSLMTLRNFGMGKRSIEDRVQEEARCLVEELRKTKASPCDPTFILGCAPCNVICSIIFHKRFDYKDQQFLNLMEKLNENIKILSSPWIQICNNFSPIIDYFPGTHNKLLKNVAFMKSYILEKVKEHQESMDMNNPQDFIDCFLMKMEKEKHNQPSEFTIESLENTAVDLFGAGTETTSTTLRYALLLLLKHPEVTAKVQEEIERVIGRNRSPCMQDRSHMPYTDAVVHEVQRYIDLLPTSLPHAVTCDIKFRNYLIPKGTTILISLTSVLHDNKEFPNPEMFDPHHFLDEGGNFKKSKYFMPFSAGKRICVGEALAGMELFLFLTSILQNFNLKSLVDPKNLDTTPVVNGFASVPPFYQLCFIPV

The assay concerns the target Cytochrome P450 2C9 (Homo sapiens) (UniProt P11712). The experiment in a line: Cytochrome panel assay with activity outcomes. The conditions noted are these: recombinant CYP, pro-luciferin dealkylation, luminescence, p450-cyp2c9; series mostly up to 57.1 µM; activity, negative = inhibition: at the top concentration.
On to `O=C(CCn1c(=S)[nH]c2ccccc2c1=O)NCCCN1CCOCC1`, for which the “activity, negative = inhibition” value is -1.93%.

On to `COc1cccc(Cn2c(=O)c(-c3ccccc3)nc3cnc(OC)nc32)c1`, for which the AC50 is 12.6 µM (active).

Consider `O=C(c1cccc(F)c1)N1CCC2(CCCN(Cc3nccs3)C2)CC1`, for which the “activity, negative = inhibition” value was -3.9%.

For the compound `CC(=O)N1CCC2(CCCN(c3ccccn3)C2)CC1`, the “activity, negative = inhibition” value is 1.68%.

Take `COc1ccc(N2CCN(C(CNC(=O)C3CCCCC3)c3cccnc3)CC2)cc1` (stereo not given): the “activity, negative = inhibition” value was -14.1%.

As for `COC(=O)CSc1nnc(C)n1-c1cccc(OC)c1`, the “activity, negative = inhibition” value was -19.6%.

As to `CCNc1ncc2nc(-c3ccccc3)c(=O)n(Cc3cccs3)c2n1`, the “activity, negative = inhibition” value was -29.9%.

Take `Cc1cc(NC(=O)c2ccc(S(=O)(=O)Nc3ccccc3)cc2)no1`: the AC50 was 2.24 µM (active).

On to `COc1ccccc1CN1CC2(CCN(S(C)(=O)=O)CC2)C1`, for which the “activity, negative = inhibition” value is 17.2%.

With `CO[C@H]1COC(=O)C/C=C\[C@H](C)[C@@H](OC)COC(=O)[C@H](Cc2ccccc2)NC(=O)C/C=C\[C@@H]1C`, the activity, negative = inhibition was -2.12% [at 11.4 µM].

On to `C=CCOc1cccc(/C=N/NC(=O)C(=O)NCc2ccco2)c1`, for which the “activity, negative = inhibition” value was 1.64%.

For `NS(=O)(=O)c1nc(S(=O)(=O)O)c2[nH]cnc2n1`, the activity, negative = inhibition was -8.54% [at 11.4 µM].

In the case of `COc1ccc(C(=O)Nc2cccc(OC(=O)c3ccc(C)c(C)c3)c2)cc1`, the AC50 was 3.55 µM (active).

For the compound `CCCCSCc1nc2nc(Cl)c(Cl)nc2[nH]1`, the AC50 is 0.501 µM (active).

For `Cc1ccc(C)c(NC(=S)N(CCc2nc3cc(C)c(C)cc3[nH]2)Cc2cccnc2)c1`, the AC50 was 3.98 µM (active).

`Cc1nc2c(O)cccc2c(=O)[nH]1`: the AC50 was 3.98 µM (active).

On to `CC(C)=CCC/C(C)=C/CO/N=C1/C[C@@H](O)[C@@H](O)[C@@H]2[C@@H]3C(=O)N(C(C)(C)C)C(=O)[C@H]3CC[C@H]12`, for which the activity, negative = inhibition was 23% [at 11.4 µM].

Turning to `O=C(O)c1ccccc1NCn1c(=S)sc2ccccc21`, the activity, negative = inhibition is -5.72% [at 11.4 µM].

With `O=Nc1c(O)n(Cc2ccc(Cl)cc2)c2ccccc12`, the AC50 is 1.26 µM (active).

For `Fc1ccc(Cn2c(SCc3ccc(F)c(C(F)(F)F)c3)nnc2C(F)(F)F)cc1`, the AC50 is 7.08 µM (active).

On to `c1ccc(-c2nc(CSc3n[nH]c(-c4cccs4)n3)cs2)cc1`, for which the AC50 was 20 µM (active).

`CN(Cc1ccco1)c1ccnc(-c2cccc(NS(C)(=O)=O)c2)n1`: the activity, negative = inhibition is -11.7% [at 2.29 µM].

For `Cc1cc(CNC(=O)[C@H]2C[C@@H]2[C@H](NP(=O)(c2ccccc2)c2ccccc2)c2ccccc2)nn1C`, the “activity, negative = inhibition” value was -22.9%.

Regarding `CCn1c(C)nc2cc(S(=O)(=O)C(F)F)ccc21`, the “activity, negative = inhibition” value was -25.1%.

Regarding `COc1ccc(-n2nnnc2SCC(=O)Nc2ccccc2)cc1`, the “activity, negative = inhibition” value is -16.3%.

On to `CCn1c2ccccc2c2cc(NC(=O)C/C(C)=N/NC(=O)c3ccccc3N)ccc21`, for which the AC50 was 35.5 µM (active).

`COc1ccc(CNc2ncnc3ccc(-c4ccc(C(=O)N(C)C)cc4)cc23)c(OC)c1`: the “activity, negative = inhibition” value was 1.99% [at 2.29 µM].

Consider `Cc1ccc(CNCC(O)(c2ccc(F)cc2)c2ccc(F)cc2)cc1`, for which the AC50 was 25.1 µM (active).

On to `CCOc1ccc(N2C(=O)CN=C2Nc2ccccc2F)cc1`, for which the AC50 was 12.6 µM (active).

Take `Nc1cccc(OCc2nc(N)nc(N)c2-c2ccc(Cl)cc2)c1`: the “activity, negative = inhibition” value was -4.32% [at 11.4 µM].

In the case of `Cc1cnc(CNc2ccnc(-c3ccoc3)n2)cn1`, the activity, negative = inhibition was 12.6% [at 2.29 µM].

As for `FC(F)(F)c1cc(CN2CCC3(CCNCC3)CC2)cc(C(F)(F)F)c1`, the “activity, negative = inhibition” value is 9.64%.

On to `NCCCCCCNS(=O)(=O)c1cccc2c(Cl)cccc12`, for which the AC50 was 3.16 µM (active).

With `COc1ccc2[nH]cc(CCNc3ncncc3-c3ccccc3OC)c2c1`, the AC50 (as a rule, the concentration at which the activity in the assay is half-maximal) was 0.251 µM (active).

On to `Cn1c(=NC(=O)CCl)sc2ccccc21`, for which the “activity, negative = inhibition” value is 7.79%.

Take `COCC(=O)N1CCC2(CCCN(Cc3ccccc3)C2)CC1`: the “activity, negative = inhibition” value is -0.418%.

As for `COc1ccccc1-c1ccc2ncnc(N(C)C)c2c1`, the activity, negative = inhibition is -21.1% [at 2.29 µM].

As to `O=S(=O)(c1ccccc1S(=O)(=O)N1CCCCC1)N1CCCCC1`, the AC50 was 28.2 µM (active).

`Cc1ccc(C(=O)NNC(=O)c2cc3cc4ccccc4nc3s2)cc1`: the “activity, negative = inhibition” value is -26%.

`O=C(CSc1nc2ccccc2c(=O)n1CCCO)NCc1ccccc1`: the AC50 is 12.6 µM (active).

Turning to `CO[C@@H]1COC(=O)C/C=C\[C@H](C)[C@H](OC)COC(=O)[C@H]2CCCN2C(=O)C/C=C\[C@H]1C`, the activity, negative = inhibition was 13.8% [at 11.4 µM].

For the compound `C/C(CCN1CCCCc2nc(C)c(C)cc21)=N\O[C@@H](C)c1cn([C@H](CO)Cc2ccccc2)nn1`, the activity, negative = inhibition is 6.66% [at 11.4 µM] and -0.809% [at 11.4 µM].

Consider `Cc1ccc(S(=O)(=O)N2CCN(S(C)(=O)=O)C2)cc1`, for which the “activity, negative = inhibition” value was -15.6%.

As to `CCOc1ccc(NCc2nnc(SCc3ccccc3Cl)n2-c2ccccc2)cc1`, the AC50 is 7.94 µM (active).

`Cc1cc(NC(=O)c2c([N+](=O)[O-])c(C)nn2C)no1`: the “activity, negative = inhibition” value was 9.1%.

For the compound `CCCC(=O)N1CCN(c2ccc(NC(=O)c3ccc(OCC)c([N+](=O)[O-])c3)cc2)CC1`, the AC50 result was “inactive”.

As for `C[C@H]1CC(C)(C)C[C@@](OCCN2CCCCC2)(c2ccccc2)C1`, the activity, negative = inhibition was 5.46% [at 11.4 µM].

As to `CN1CCN(C(=O)c2ccc3c(=O)n4c(nc3c2)CCCCC4)CC1`, the “activity, negative = inhibition” value is -8.69%.

Turning to `COc1cccc(Cn2c(=O)cnc3cnc(Oc4cccc(Cl)c4)nc32)c1`, the AC50 is 3.98 µM (active).

As for `Cc1ccc(C2Nc3ccccc3C(=O)N2Cc2ccco2)cc1` (stereo not given), the AC50 is 3.16 µM (active).

Turning to `CN1CCN(c2ccnc(-c3cccc(NS(C)(=O)=O)c3)n2)CC1`, the activity, negative = inhibition is -3.66% [at 2.29 µM].

Turning to `CC(C)C(=O)Nc1cc2c(cc1C(=O)c1ccccc1)OCCO2`, the AC50 was 8.91 µM (active).

Consider `C#CCn1c(=O)c2c(ncn2C)n(C)c1=O`, for which the “activity, negative = inhibition” value was 3.22%.

In the case of `Cc1ccc(C(=O)C(OC(=O)CN2C(=O)c3ccccc3C2=O)c2ccccc2)cc1` (stereo not given), the “activity, negative = inhibition” value is -20.4%.

`CCCCCCN1Cc2ccccc2C1`: the “activity, negative = inhibition” value is 4.38%.

Regarding `Cc1cc(C)cc(C(=O)N(NC(=O)Nc2ccc(Cl)cc2)C(C)(C)C)c1`, the AC50 is 5.01 µM (active).

Regarding `Cn1nccc1C(=O)Nc1ccc(Cl)cc1`, the “activity, negative = inhibition” value is -23%.

For the compound `O=[N+]([O-])c1ccc(N2CCCC2)cc1NCc1ccccc1`, the half-maximal activity concentration (AC50) was 1.58 µM (active).

Consider `CC(=O)NC1=NC(=O)C(C)S1` (stereo not given), for which the “activity, negative = inhibition” value is -14.5%.

For `c1ccc2c(Nc3ccncc3)nc(-c3ccoc3)nc2c1`, the activity, negative = inhibition was -11.6% [at 2.29 µM].

Turning to `COc1ccc(N2CCN(CCNC(=O)c3c(C)cc(=O)oc3C)CC2)cc1`, the “activity, negative = inhibition” value is -17.3%.

Regarding `COCc1c(C(N)=O)nnn1-c1nonc1N`, the “activity, negative = inhibition” value was -9.91%.

Turning to `Cc1noc(C)c1-c1ccc2ncnc(Nc3ccc(F)cc3)c2c1`, the activity, negative = inhibition was -13.2% [at 2.29 µM].

In the case of `Cn1c(=O)c(-c2cc(F)cc(F)c2)nc2cnc(N3CCOCC3)nc21`, the “activity, negative = inhibition” value is 10.6%.

In the case of `CCCC(=O)Nc1nnc(CCN2CCCCC2)s1`, the “activity, negative = inhibition” value was -3.62%.
